Compound activity: PubChem BioAssay, several laboratories
SUMO Mot1 rescue – blocks SUMOylation pathway, rescuing yeast Mot1-301 growth. S. cerevisiae Mot1-301 growth rescue, ATP luminescence, 38.5C; percent above DMSO median, 100 means doubled. growth rescue, % at 18.8 µM. hit rate 1% among 320,000;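 active = every valid replicate shows activation above 250% relative to neutral control wells; inactive = the rest, any valid replicate at or below 250%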;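 also: OY570 slx delta 5 strain wells were the positive control but not used for scaling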
A1 inh – inhibitors of the anti-apoptotic protein A1, read as caspase activation. MEF A1-2A-BIM cells, Caspase-Glo 3/7 luminescence, 3 h; percent of clofoctol response, vehicle zero. AID 2462. caspase activation, % (concentration not given with the values). hit rate 0.066% among 330,000;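 active = over half of replicate activation scores above 10%, or exactly half above 10 with the replicate mean above 10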
ARNT-TACC3 inh – ARNT/TACC3 interaction disruption; inhibition, % at 9.99 µM; hit rate 0.66% among 390,000; Q9Y6A5; AlphaScreen His-ARNT PAS-B/GST-TACC3 binding, luminescence; TACC3 fragment carries E629A point mutation;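 active = mean inhibition of replicates at least 50% and at least half of replicates each reaching 50%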;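 also: 0% = complete ARNT plus TACC3 wells and 100% = ARNT alone without TACC3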
aDG glyco up – increases alpha dystroglycan glycosylation. Pro5-aDG cells, alpha-DG glycosylation AlphaScreen (IIH6); 0% Pro5, 100% B10-LARGE cell signal. activation, % at 10 µM. hit rate 0.22% among 360,000. AID 624168;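 active = activation of at least 8% versus controls, or a plate z-score of at least 8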;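 also: Pro5 are CHO cells carrying HIG-tagged alpha-DG that lacks glycosylation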
AI-2 QS modul – modulates the Vibrio harveyi AI-2 quorum sensing system; Vibrio harveyi JMH597 AI-2 luminescence/OD600 ratio, 9 h; hits give low values; strain lacks LuxN and CqsS sensors; 0 = neutral-control median; hit rate 0.4% among 300,000; activity change, % at 7.5 µM; AID 2094; in the data active = activity change below about -75%, passing the limit was not always enough;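 also: luminescence divided by OD600 gain over 9 h not by final OD600 alone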
Yeast Mot1 SUMO – SUMO pathway inhibitors in yeast Mot1-301 growth; shares compounds with SUMO Mot1 rescue; S. cerevisiae Mot1-301 galactose growth, ATP luminescence, 24 h; -100 = growth of slx-deleted rescue strain; 2,300 tested, under 10 active; growth activity, percent, % at 42 µM; AID 493004;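 active = Signal drops as the depositor expects, and the fitted half-maximal dose is no more than ten times the top valid tested dose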;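 also: more negative values mean stronger growth rescue toward the control strain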
Active calls of the source: *; / = no result shown; + = active, no number. This is a sample that favours compounds with a hit; in the whole collection about 1.8% have one here.

SMILES	SUMO Mot1 rescue	A1 inh	ARNT-TACC3 inh	aDG glyco up	AI-2 QS modul	Yeast Mot1 SUMO
COc1cccc(N2CCN(c3ncnc4c3[nH]c3ccc(F)cc34)CC2C)c1 (stereo not given)	78.6	0.7	-8.9	-1.0	28.5	/
CCCn1c(N)c(N(CCOC)C(=O)COC(=O)COc2c(C)cc(C)cc2C)c(=O)[nH]c1=O	/	/	/	-0.3	/	/
CC(C)NC(=O)CCCc1cn(C)c2ccccc12	502.7*	0.0	-6.0	-0.3	24.2	0.8
COc1ccc(-c2noc(CSc3nc(-c4ccccc4)cc(=O)[nH]3)n2)cc1OC	493.0*	1.0	2.2	-0.2	49.1	0.5
CC1=C(C(=O)N2CCCCCC2)CC(CC(=O)NCCCCc2ccccc2)C(=O)N1Cc1ccccc1 (stereo not given)	/	/	/	0.1	/	/
CC(=O)c1ccccc1NC(=O)COC(=O)/C=C/c1cccs1	236.5	-0.4	0.6	0.0	3.7	/
Cc1ccc(NC(=O)COC(=O)c2csc3c2CCC(C)C3)cc1S(=O)(=O)N1CCCCC1 (stereo not given)	+	-0.3	3.6	0.1	3.3	-0.1
CC(=O)Nc1ccc(CN2CCc3c([nH]c4ccccc34)C2C(C)(C)C)cc1 (stereo not given)	-21.7	0.4	0.4	0.0	19.1	/
NS(=O)(=O)c1ccc(CNS(=O)(=O)c2cc(Cl)ccc2Cl)cc1	-4.5	0.4	-2.9	-0.1	-1.8	/
Cc1ccccc1C(=O)Nc1ccc(S(=O)(=O)NCC2CCCO2)cc1 (stereo not given)	/	/	/	0.2	/	/
c1coc(CNc2nc3sc4c(c3c3ncnn23)CCCC4)c1	12.9	0.5	-4.0	0.1	-5.7	/
O=C(Cn1nc(C(F)(F)F)c2c1CCCC2)N1CCOCC1	772.3*	-1.1	4.0	-0.1	5.7	-0.2
COCc1[nH]nc2c1C(c1c(F)cccc1Cl)C(C#N)=C(N)O2 (stereo not given)	-1.5	0.9	-8.4	0.0	30.2	/
CCC(NC(=O)CCc1c(C)c2cc3c(-c4ccccc4)coc3cc2oc1=O)C(=O)O (stereo not given)	13.8	-0.2	26.6	0.1	21.8	/
CCC(=O)N1CC[C@H]2[C@H](CO)Nc3ccc(-c4ccccc4)cc3[C@H]21	/	/	16.5	/	/	/
O=C1CC(N2CCCCCC2)C(=O)N1c1ccc(F)cc1 (stereo not given)	15.6	0.2	-2.3	-0.1	47.8	/
N=c1c2c(n(Cc3ccc(Cl)c(Cl)c3)c3c1CCC3)CCCC2	+	0.2	2.7	0.0	2.8	0.0
Cc1ccccc1NC(=O)CC(=O)Nc1ccccc1C	5.3	0.3	-3.2	-0.1	-1.2	/
CC[n+]1c(/C=C/N(C)c2ccccc2)n(-c2ccccc2)c2ccc(-c3nc4ccccc4s3)cc21	501.4*	1.1	40.8	-0.6	-7.6	-0.6
Nc1ncnc2nc(SCC(=O)N3CCN(c4ccccc4)CC3)[nH]c12	+	0.2	-0.1	-0.2	15.5	0.4
Cn1cnc(CCNC(=O)C[C@@H]2CC[C@@H]3[C@H](COC[C@@H](O)CN3C(=O)C3CC3)O2)c1	/	/	-13.8	/	/	/
COc1ccc(NC(=S)Nc2ccccc2OC)c(OC)c1	475.7*	-0.9	6.6	-0.3	20.6	-0.5
O=C(NC1CCCCC1)C(c1ccc2ncccc2c1)N(Cc1ccccc1)C(=O)c1cccs1 (stereo not given)	-1.7	-0.2	3.8	0.4	11.8	/
Cc1ccc(NC(=O)c2c([N+](=O)[O-])c(C(C)(C)C)nn2C)cc1	6.3	2.4	-26.0	0.5	-10.7	/
CCOC(=O)c1ccc2c(c1)n(CC)c(/C=C/N(C)c1ccccc1)[n+]2CC	0.5	-1.3	-5.3	1.7	6.3	/
SMILES	SUMO Mot1 rescue	A1 inh	ARNT-TACC3 inh	aDG glyco up	AI-2 QS modul	Yeast Mot1 SUMO
COCC(=O)N(C)C[C@H]1Oc2ncc(-c3ccc(F)cc3)cc2C(=O)N([C@@H](C)CO)C[C@H]1C	/	/	38.4	/	/	/
Cc1sc2ncnc(NCc3ccccc3)c2c1C	9.1	-1.0	-1.0	5.5	15.9	/
COc1ccccc1OCC(=O)Nn1c(=S)[nH]c2ncccc2c1=O	5.6	0.5	-0.8	0.1	14.8	/
COc1ccc(N2CCN(C(CNC(=O)C(=O)NCCCn3ccnc3)c3ccco3)CC2)cc1 (stereo not given)	82.0	0.5	2.3	-0.1	6.4	/
CCc1ccc(CN(C)C(=O)c2cc(COc3cccc4cnccc34)on2)cc1	-3.7	0.0	-4.5	4.6	-60.2	/
Cc1c(Cl)c([N+](=O)[O-])nn1CC(=O)NC12CC3CC(CC(C3)C1)C2	952.1*	0.4	1.4	-0.2	5.3	-0.3
COc1ccc(NC(=O)CSc2nc3ncccc3[nH]2)cc1OC	3.8	0.7	-2.8	0.0	11.9	/
N/C(=N\OC(=O)CCC1CCCC1)c1ccc([N+](=O)[O-])cc1	597.2*	0.5	1.5	-0.4	22.6	-0.8
C[C@H]1CN([C@@H](C)CO)C(=O)c2cccc(NS(=O)(=O)c3cn(C)cn3)c2O[C@H]1CN(C)Cc1ccc(Cl)c(Cl)c1	/	/	-7.1	/	/	/
Clc1ccc2nc(CSc3nnc(-c4c[nH]c5ccccc45)o3)cn2c1	/	/	0.2	0.0	/	/
CC1(C)S[C@@H]2[C@H](NC(=O)Cc3ccccc3)C(=O)N2[C@H]1C(=O)O	-3.4	0.3	-7.9	0.5	2.0	/
COc1cccc(NC(=S)NC(=O)c2cncc(Br)c2)c1	982.6*	-1.0	7.4	0.0	-2.8	-0.6
CC(C)CCOCc1nc2sc3c(c2c(=O)[nH]1)CCC(C)C3 (stereo not given)	593.2*	-1.0	-1.5	0.0	12.5	-0.2
C=CCNc1nc(Cl)nc(Nc2ccccc2)n1	-0.7	-2.4	-0.4	0.1	37.5	/
Nc1ccc(Cc2nc3c(ccc4ccccc43)[nH]2)cc1	-11.0	-0.2	-3.2	0.0	-0.2	/
CN(C)c1ccc2nc3ccc(=[N+](C)C)cc-3sc2c1	556.5*	-2.1	/	46.7*	-47.4	-1.8
COCC(C)n1c(-c2ccc3c(c2)NC(=O)CO3)csc1=Nc1ccc(OC(F)F)cc1 (stereo not given)	531.8*	0.7	-3.7	0.3	20.1	-0.3
O=C(CSc1ccc(Br)cc1)Nc1ccccc1N1CCOCC1	722.4*	0.5	-4.8	0.1	24.0	-0.3
O=C(O)C1CCCCC1C(=O)Nc1ccc(S(=O)(=O)N2CCCC2)cc1 (stereo not given)	447.0*	0.5	/	-0.1	26.4	0.3
Cc1ccc(C)c(NC(=O)COC(=O)c2ccc3c(c2)OCO3)c1	975.0*	0.1	-5.3	0.1	-5.7	0.0
CN(CC(=O)Nc1cccc(F)c1)CC(=O)Nc1cccc(S(N)(=O)=O)c1	739.6*	1.7	-3.5	0.0	6.4	0.2
CC(=O)N(C)c1ccc(N2CCOCC2)c2c1C(=O)c1ccccc1C2=O	455.9*	0.4	11.5	0.1	11.7	1.4
Cn1c(-c2sc3cc(C(F)(F)F)cnc3c2-c2cccs2)n[nH]c1=S	+	0.8	-1.5	-0.3	10.4	-0.2
